From PubChem BioAssay AID1159580 (chemical genetic matrix, 2015)
Where “and” joins values, the source holds several entries; their conditions need not be identical. Equal values may be shown once. About 2,000 (36%) of roughly 5,500 compounds were called active. Not shown: some 18% with an inconclusive outcome. Rule as the data show it: active = normalized growth mostly below about 0.91 (no sharp cut-off); inconclusive = no clear call, values can overlap the other calls; inactive = mostly above about 0.92. The list shows a part of the results.

Experiment: chemical genetic growth profiling, strain panel (AID 1159580);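 also: tested at 20 µM; growth read once vehicle control cultures reached saturation at 30 °C; 1 = growth at the plate median or of vehicle wells; lower values mean less growth of the strain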
Conditions: S. cerevisiae deletion strains, growth OD
[1] = locus YAL040C, strain CLN3, stronger effect = lower value
[2] = locus YCL061C, strain MRC1 (second series), stronger effect = lower value
[3] = locus YDR363W, strain ESC2, stronger effect = lower value
[4] = locus YER002W, strain NOP16, stronger effect = lower value
[5] = locus YGR078C, strain PAC10, stronger effect = lower value
[6] = locus YHR030C, strain SLT2, stronger effect = lower value
[7] = locus YHR079C, strain IRE1, stronger effect = lower value
[8] = locus YJL095W, strain BCK1, stronger effect = lower value
[9] = locus YJR066W, strain TOR1, stronger effect = lower value
[10] = locus YLR113W, strain HOG1, stronger effect = lower value
[11] = locus YMR263W, strain SAP30, stronger effect = lower value
[12] = locus YNL128W, strain TEP1, stronger effect = lower value
[13] = locus YNL175C, strain NOP13, stronger effect = lower value
[14] = locus YNL183C, strain NPR1, stronger effect = lower value
[15] = locus YNL197C, strain WHI3, stronger effect = lower value
[16] = locus YNL224C, strain SQS1, stronger effect = lower value
[17] = locus YOR083W, strain WHI5 (second series), stronger effect = lower value
[18] = locus YOR231W, strain MKK1, stronger effect = lower value
[19] = locus YPL256C, strain CLN2, stronger effect = lower value
[20] = locus YDR150W, strain NUM1, stronger effect = lower value
[21] = locus YMR307W, strain GAS1, stronger effect = lower value
[22] = locus YPL241C, strain CIN2, stronger effect = lower value
[23] = locus YGR229C, strain SMI1, stronger effect = lower value

Measured: normalized growth

COc1cc2nc(N3CCN(C(=O)C4COc5ccccc5O4)CC3)nc(N)c2cc1OC (stereo not given)
inactive: [1] 0.982 | [2] 0.985 | [3] 1.07 | [4] 1.01 | [5] 0.986 | [6] 1.03 | [7] 0.981 | [8] 0.983 | [9] 0.968 | [10] 0.999 | [11] 1.01 | [12] 1.01 | [13] 0.99 | [14] 0.939 | [15] 0.947 | [16] 1.01 | [17] 0.988 | [18] 0.983 | [19] 0.988

COc1cc2nc(N3CCN(C(=O)OCc4ccccc4)C(C(=O)NC(C)(C)C)C3)nc(N)c2cc1OC (stereo not given)
active: [4] 1.14 [resistant]
inactive: [1] 0.999 | [2] 0.984 | [20] 0.997 | [3] 0.967 | [5] 1.01 | [11] 0.993 | [21] 0.989 | [12] 1.08 | [13] 1.02 | [15] 1.03 | [16] 1.03 | locus YNL322C, strain KRE1, stronger effect = lower value 0.985 | [17] 1.07 | [22] 0.991

COc1cc2nc(N3CC=[N+](C(=O)c4ccco4)CC3)nc(N)c2cc1OC
inactive: [1] 1.02 | [2] 1 | [20] 1 | [3] 1.01 | [4] 1.01 | [5] 1.01 | [23] 1.01 | [12] 1 | locus YNL153C, strain GIM3, stronger effect = lower value 0.978 | [13] 0.998 | [15] 1.01 | [16] 1.06 | [17] 1.01 | [22] 1

CC(C)=CC1C(C(=O)OCc2cccc(Oc3ccccc3)c2)C1(C)C (stereo not given)
inactive: locus YAL021C, strain ccr4, stronger effect = lower value 1.01 | locus YAL026C, strain drs2, stronger effect = lower value 1.02 | locus YAL030W, strain snc1, stronger effect = lower value 1.01 | locus YBL061C, strain skt5, stronger effect = lower value 1.01 | locus YBR009C, strain hhf1, stronger effect = lower value 1.01 | locus YBR021W, strain FUR4, stronger effect = lower value 0.998 | locus YBR023C, strain chs3, stronger effect = lower value 1.01 | locus YBR171W, strain sec66, stronger effect = lower value 1.02 | locus YBR229C, strain ROT2, stronger effect = lower value 0.947 | locus YBR231C, strain swc5, stronger effect = lower value 0.994 | locus YBR279W, strain paf1, stronger effect = lower value 1 | locus YCL011C, strain gbp2, stronger effect = lower value 1.01 | locus YCL016C, strain dcc1, stronger effect = lower value 1.01 | locus YCL029C, strain bik1, stronger effect = lower value 0.972 | locus YCL069W, strain vba3, stronger effect = lower value 1.01 | locus YCR088W, strain abp1, stronger effect = lower value 1.01 | locus YDL005C, strain med2, stronger effect = lower value 1.01 | locus YDL035C, strain GPR1, stronger effect = lower value 0.965 | locus YDL040C, strain nat1, stronger effect = lower value 1 | locus YDL074C, strain BRE1, stronger effect = lower value 1.01 | locus YDL101C, strain DUN1, stronger effect = lower value 0.997 | locus YDL185W, strain tfp1, stronger effect = lower value 0.968 | locus YDL192W, strain arf1, stronger effect = lower value 0.987 | locus YDR001C, strain nth1, stronger effect = lower value 1.01 | locus YDR069C, strain doa4, stronger effect = lower value 0.99 | locus YDR101C, strain arx1, stronger effect = lower value 0.967 | locus YDR137W, strain rgp1, stronger effect = lower value 0.993 | [20] 0.993 | locus YDR159W, strain sac3, stronger effect = lower value 1.02 | locus YDR162C, strain NBP2, stronger effect = lower value 0.964 | locus YDR195W, strain ref2 0.98 | locus YDR297W, strain sur2, stronger effect = lower value 1 | locus YDR318W, strain mcm21, stronger effect = lower value 0.986 | locus YDR334W, strain swr1, stronger effect = lower value 1.01 | locus YDR335W, strain msn5, stronger effect = lower value 1.02 | locus YDR388W, stronger effect = lower value 0.983 | locus YDR392W, strain spt3, stronger effect = lower value 1.02 | locus YDR502C, strain sam2, stronger effect = lower value 0.992 | locus YEL003W, strain gim4, stronger effect = lower value 1.01 | locus YEL037C, strain rad23, stronger effect = lower value 1.01 | locus YEL061C, strain CIN8 (second series), stronger effect = lower value 1.01 | locus YEL061C, strain CIN8, stronger effect = lower value 0.995 | locus YER015W, strain faa2, stronger effect = lower value 1.01 | locus YER016W, strain bim1, stronger effect = lower value 1.01 | locus YER110C, stronger effect = lower value 0.978 | locus YER111C, strain swi4, stronger effect = lower value 1.01 | locus YER155C, strain BEM2 (second series), stronger effect = lower value 1.02 | locus YER155C, strain BEM2, stronger effect = lower value 0.998 | locus YER167W, strain BCK2, stronger effect = lower value 0.99 | locus YFR010W, strain ubp6, stronger effect = lower value 0.997 | locus YGL078C, strain dbp3, stronger effect = lower value 0.987 | locus YGL086W, strain mad1, stronger effect = lower value 0.996 | locus YGL167C, strain pmr1, stronger effect = lower value 1.02 | locus YGL173C, strain kem1, stronger effect = lower value 1 | locus YGL227W, strain vid30, stronger effect = lower value 1.01 | locus YGL240W, strain doc1, stronger effect = lower value 1.03 | locus YGL248W, strain PDE1, stronger effect = lower value 1.01 | locus YGL253W, strain hxk2, stronger effect = lower value 1.01 | [5] 1.01 | locus YGR135W, strain pre9, stronger effect = lower value 0.982 | [23] 0.99 | locus YGR252W, strain gcn5, stronger effect = lower value 0.991 | locus YHR013C, strain ard1, stronger effect = lower value 1.01 | locus YHR027C, strain rpn1, stronger effect = lower value 1.01 | [6] 0.987 and 0.975 | locus YHR079C, strain IRE1 (second series), stronger effect = lower value 0.99 | [7] 0.979 | locus YHR094C, strain hxt1, stronger effect = lower value 0.988 | locus YHR129C, strain ARP1, stronger effect = lower value 0.991 | locus YHR142W, strain chs7, stronger effect = lower value 1 | locus YHR200W, strain rpn10, stronger effect = lower value 0.976 | locus YIL066C, strain RNR3, stronger effect = lower value 0.96 | locus YIL073C, strain SPO22, stronger effect = lower value 1 | locus YIL125W, strain kgd1, stronger effect = lower value 0.976 | locus YIR030C, strain dcg1, stronger effect = lower value 0.982 | locus YJL092W, strain hpr5, stronger effect = lower value 1.01 | locus YJL095W, strain BCK1 (second series), stronger effect = lower value 1 | [8] 1.06 and 0.979 | locus YJL115W, strain asf1, stronger effect = lower value 1.02 | locus YJL129C, strain trk1, stronger effect = lower value 1.03 | locus YJL134W, strain LCB3, stronger effect = lower value 0.987 | locus YJL154C, strain vps35, stronger effect = lower value 1.01 | locus YJL164C, strain tpk1, stronger effect = lower value 1.01 | locus YJL166W, strain qcr8, stronger effect = lower value 1 | locus YJL168C, strain set2, stronger effect = lower value 0.994 | locus YJL187C, strain SWE1 (second series), stronger effect = lower value 1.04 | locus YJR043C, strain POL32, stronger effect = lower value 0.971 | [9] 0.896 | locus YKL009W, strain mrt4, stronger effect = lower value 0.977 | locus YKL068W, stronger effect = lower value 0.987 | locus YKL085W, strain MDH1 (second series), stronger effect = lower value 1 | locus YKL085W, strain MDH1, stronger effect = lower value 1 | locus YKL160W, strain elf1, stronger effect = lower value 1.02 | locus YKL190W, strain CNB1, stronger effect = lower value 0.997 | locus YKR001C, strain vps1, stronger effect = lower value 0.992 | locus YKR026C, strain gcn3, stronger effect = lower value 1.01 | locus YKR091W, strain srl3, stronger effect = lower value 1.01 | locus YLL001W, strain dnm1, stronger effect = lower value 1.02 | locus YLL026W, stronger effect = lower value 1.01 | locus YLL041C, strain sdh2, stronger effect = lower value 1.02 | locus YLR027C, strain aat2, stronger effect = lower value 1.01 | locus YLR039C, strain RIC1, stronger effect = lower value 0.972 | locus YLR058C, strain SHM2, stronger effect = lower value 0.993 | locus YLR102C, strain apc9, stronger effect = lower value 0.991 | [10] 0.998 | locus YLR221C, strain rsa3, stronger effect = lower value 1.01 | locus YLR258W, strain gsy2, stronger effect = lower value 1.01 | locus YLR262C, strain YPT6 (second series), stronger effect = lower value 1.01 | locus YLR262C, strain YPT6, stronger effect = lower value 0.927 | locus YLR268W, strain sec22, stronger effect = lower value 0.993 | locus YLR320W, strain mms22, stronger effect = lower value 1.01 | locus YLR330W, strain CHS5, stronger effect = lower value 0.984 | locus YLR342W, strain FKS1 (second series), stronger effect = lower value 0.959 | locus YLR342W, strain FKS1, stronger effect = lower value 1.01 | locus YLR357W, strain rsc2, stronger effect = lower value 1.01 | locus YLR370C, strain arc18, stronger effect = lower value 1.03 | locus YLR371W, strain rom2, stronger effect = lower value 0.972 | locus YLR384C, strain iki3, stronger effect = lower value 1.02 | locus YLR418C, strain cdc73, stronger effect = lower value 0.985 | locus YML016C, strain PPZ1, stronger effect = lower value 0.993 | locus YML032C, strain rad52, stronger effect = lower value 0.983 | locus YML120C, strain ndi1, stronger effect = lower value 1.01 | locus YML124C, strain tub3, stronger effect = lower value 0.995 | locus YMR058W, strain fet3, stronger effect = lower value 1.02 | locus YMR078C, strain ctf18, stronger effect = lower value 0.972 | locus YMR125W, strain sto1, stronger effect = lower value 1.02 | locus YMR129W, stronger effect = lower value 1 | locus YMR205C, strain PFK2, stronger effect = lower value 0.993 | locus YMR223W, strain ubp8, stronger effect = lower value 0.983 | locus YMR231W, strain pep5, stronger effect = lower value 1.01 | [21] 1.02 | locus YNL067W, strain RPL9B, stronger effect = lower value 1.04 | locus YNL071W, strain lat1, stronger effect = lower value 1.01 | [14] 0.934 | locus YNL209W, strain ssb2, stronger effect = lower value 0.998 | locus YNL233W, strain BNI4, stronger effect = lower value 1.05 | locus YNL248C, strain rpa49, stronger effect = lower value 0.994 | locus YNL250W, strain rad50, stronger effect = lower value 0.982 | locus YNL271C, strain bni1, stronger effect = lower value 0.971 | locus YNL298W, strain CLA4, stronger effect = lower value 0.986 | locus YNL307C, strain MCK1, stronger effect = lower value 0.983 | locus YNL322C, strain KRE1 (second series), stronger effect = lower value 1.01 | locus YNR049C, strain mso1, stronger effect = lower value 1.01 | locus YNR052C, strain pop2, stronger effect = lower value 0.988 | locus YOL006C, strain TOP1, stronger effect = lower value 1.12 | locus YOL012C, strain htz1 1.31 | locus YOL147C, strain pex11, stronger effect = lower value 0.988 | locus YOR001W, strain rrp6, stronger effect = lower value 0.988 | locus YOR061W, strain CKA2, stronger effect = lower value 0.977 | locus YOR069W, strain VPS5, stronger effect = lower value 0.992 | locus YOR070C, strain gyp1, stronger effect = lower value 1 | locus YOR080W, strain dia2, stronger effect = lower value 1.01 | locus YOR083W, strain WHI5, stronger effect = lower value 1 | locus YOR106W, strain vam3, stronger effect = lower value 0.938 | locus YOR136W, strain idh2, stronger effect = lower value 0.996 | locus YOR144C, strain elg1, stronger effect = lower value 0.971 | locus YOR184W, strain ser1, stronger effect = lower value 0.992 | [18] 0.989 | locus YOR265W, strain rbl2, stronger effect = lower value 0.996 | locus YOR270C, strain vph1, stronger effect = lower value 0.948 | locus YOR290C, strain snf2, stronger effect = lower value 1.02 | locus YOR316C, strain cot1, stronger effect = lower value 0.985 | locus YPL051W, strain arl3, stronger effect = lower value 0.995 | locus YPL078C, strain atp4, stronger effect = lower value 1.02 | locus YPL106C, strain sse1, stronger effect = lower value 1.04 | locus YPL240C, strain hsp82, stronger effect = lower value 1.01 | [19] 0.995 | locus YPR119W, strain clb2, stronger effect = lower value 0.988 | locus YPR141C, strain kar3, stronger effect = lower value 0.982 | locus YPR163C, strain tif3, stronger effect = lower value 0.97 | locus YPR167C, strain met16, stronger effect = lower value 0.983 | strain wtn01, stronger effect = lower value 0.995
